# Peg3 prom inh-1: Peg3 promoter-driven luciferase inhibitors, primary screen, cell-based, HeLa, luciferase luminescence | 360,000 compounds, 1.7% hits | HeLa PEG-Prom luciferase reporter, overnight | inhibition, % at 20 µM;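 active = inhibition of at least 50% at 20 µM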
# TRPM1 prom inh: inhibitors of MITF-dependent TRPM1 promoter reporter, primary screen, cell-based, SK-MEL-5, single point, luciferase; SK-MEL-5 TRPM1 promoter luciferase, 24 h; inhibition, % at 12.5 µM; 330,000 compounds, 0.83% hits; AID 488899, 2010;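 active = mean inhibition across replicates of 60% or more, whatever share of single replicates reaches that level; inconclusive = some that reach 60%, reason not given; inactive = mean inhibition across replicates below 60%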
# TWEAK Fn14 block: inhibitors of TWEAK-Fn14 signaling, primary screen, luciferase reporter cells, uHTS. TWEAK-stimulated Fn14 reporter cells, luciferase luminescence, 8 h. AID 1159606, 2016. inhibition, % at 10 µM. 360,000 compounds, 2% hits; in the data active = inhibition above about 50%
# LMP1 NFkB inh: EBV LMP1-driven NF-kappaB luciferase reporter inhibitors, primary screen, cell-based, luminescence, single point; LMP1-induced NF-kappaB luciferase reporter cells; inhibition, % at 12.5 µM; 350,000 compounds, 0.69% hits; in the data active = inhibition above about 41%; inconclusive = no clear call, values can overlap the other calls;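 note: 0% = neutral control wells and 100% = reference inhibitor control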
# TROY signal inh: inhibitors of TROY-driven NF-kB signaling, primary screen, Q293 LMP1-TROYcd cells, NF-kB luciferase, uHTS; Q293 LMP1-TROYcd NF-kB luciferase reporter, 4 h; inhibition, % at 10 µM; 360,000 compounds, 0.98% hits;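 active = compounds whose plate-normalised and pattern-corrected inhibition of the luciferase reporter signal at the single screening dose is 50% or more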
# Shn3 3UTR inh: reduction of Shn3 3'UTR firefly luciferase signal, primary screen, Schnurri-3 inhibitor project, cell-based, Clone20 osteoblasts, set 2; Clone20 osteoblast Shn3 3'UTR firefly luciferase, 24 h; inhibition, % at 12.5 µM; 360,000 compounds, 0.52% hits;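 active = mean inhibition of at least 75% with every replicate also reaching 75%; inconclusive = mean inhibition at least 75% but some replicate below; inactive = mean inhibition below 75%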;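 note: 0% = median of neutral control wells and 100% = pilot-screen positive control compound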
# Peg3 prom inh-2: Peg3 promoter reporter inhibitors, retest, confirmation, cell-based, HeLa, luciferase reporter, single concentration; inhibition, % at 20 µM; AID 602417, 2012; HeLa PEG-Prom luciferase reporter, luminescence, overnight; shares compounds with Peg3 prom inh-1; 1,300 compounds, 84% hits;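 active = at 20 µM dose, 40% or more inhibition averaged across four replicates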
# Active calls of the source: *; ? = inconclusive; . = no result given; ! = not active in a repeat. The list is not random: actives were taken first. Their share in the collection is about 4.1%.
SMILES,Peg3 prom inh-1,TRPM1 prom inh,TWEAK Fn14 block,LMP1 NFkB inh,TROY signal inh,Shn3 3UTR inh,Peg3 prom inh-2
CC(C)CC(N)c1csc(Nc2ccc(C(=O)N(C)Cc3ccccc3)cn2)n1 (configuration not stated),60*,.,4,.,-10,35,85*
CCOc1cccc(NC(=O)/C(C#N)=C\c2cn(CC(=O)O)c3ccccc23)c1,15,0,7,6,2,-3,.
Cc1cc(C(=O)COC(=O)c2ccccc2O)c(C)n1CC1CCCO1 (configuration not stated),85*,84*,106*,87*,90*,83,92*
C=CCn1c(C)cc(C(=O)COc2ccc(C)nc2[N+](=O)[O-])c1C,61*,27,65*,24,13,50,69*
O=C(Cn1cccn1)c1ccccc1,9,-6,-9,1,0,-21,.
O=C1C(=C2SCCCS2)CC/C1=C\c1ccc(F)cc1,86*,59,104*,77*,86*,23,43*
N#Cc1cc2c(nc1SC1CC(=O)N(c3ccccc3)C1=O)CCC2 (configuration not stated),57*,65*,100*,52*,83*,51,59*
CCc1ccc(Nc2nnc(SCC(=O)Nc3cccnc3Cl)s2)cc1,-93,7,-28,3,-9,-9,.
O=C(Nc1nc2ccccc2[nH]1)c1ccccc1F,93*,87*,102*,77*,84*,80,81*
COc1ccc(CNC(=O)CN(Cc2ccccc2F)C(=O)c2csnn2)cc1,9,-5,8,-4,10,6,.
COc1ccc(-c2csc(NC(C)=O)n2)cc1OC,-15,-22,-21,-7,-7,6,.
CCc1ccc(C(=O)Nc2nc3ccccc3[nH]2)cc1,77*,?,98*,69*,80*,52,67*
CC(/C=N/NC(=O)COc1ccccc1C)=N\NC(=O)COc1ccccc1C,12,-4,2,2,6,2,.
COc1ccc(C2c3ccc4ccccc4c3Oc3ncn(CCO)c(=N)c32)cc1OC (configuration not stated),60*,-11,-21,-3,15,5,82*
COc1cccc(NC(=O)c2cc(-c3ccco3)nc3ccccc23)c1,16,5,3,1,2,3,.
O=C(C(=O)N(Cc1ccccc1)Cc1ccccc1)c1c(-c2ccccc2)[nH]c2ccccc12,64*,13,52*,-3,17,13,68*
CN(C)NC1=CC(=[N+]2CCCC2)CC(C)(C)C1,16,-4,3,-1,2,16,.
Cc1ccc(OCC(=O)c2cc(C)n(-c3ccccc3)c2C)c([N+](=O)[O-])n1,80*,37,85*,66*,59*,49,80*
Nc1ncnc2c1ncn2C1O[C@H](CO)[C@@H](O)[C@@H]1O (some centres not stated),12,6,-10,6,-13,-36,.
COc1cc2ccccc2cc1C(=O)N(CCN(C)C)c1nc2c(OC)ccc(OC)c2s1,66*,12,-34,-11,-31,-13,67*
N/C(=N\OC(=O)c1ccc(Cl)cc1Cl)c1ccccn1,68*,33,100*,56*,80*,63,12
CN(Cc1ccccc1)C(=O)c1ccc(Nc2nc(C(N)Cc3ccccc3)cs2)nc1 (configuration not stated),93*,.,-13,.,0,27,90*
Oc1ccccc1C1OCC2(CO1)COC(c1ccccc1O)OC2 (configuration not stated),-3,-17,-10,8,-2,-18,.
COc1cccc(N(C(=O)c2snc(C(N)=O)c2N)C(C(=O)NCc2ccccc2)c2ccc(O)cc2)c1 (configuration not stated),28,0,24,-6,23,3,.
O=C(CCCN1C(=O)/C(=C/c2ccccc2Cl)SC1=S)NNC(=O)c1ccc(Cl)cc1Cl,66*,48,17,38,37,42,43*
SMILES,Peg3 prom inh-1,TRPM1 prom inh,TWEAK Fn14 block,LMP1 NFkB inh,TROY signal inh,Shn3 3UTR inh,Peg3 prom inh-2
O=C(COc1ccc2ccccc2c1)NNC(=O)Cc1ccccc1,7,7,15,6,-5,-5,.
CCCCC(=O)NC(c1ccccc1Cl)c1ccc2cccnc2c1O (configuration not stated),58*,71*,2,72*,7,88*,65*
Cc1cccc(CNc2ncnc3ccc(-c4ccoc4)cc23)c1,50*,1,94*,75*,55*,-6,41*
CCN(CC)C(=O)CCCC(=O)N(CC)CC,3,-9,-1,4,-14,11,.
O=C(N/N=C/c1coc2ccccc2c1=O)c1cc(O)cc(O)c1,1,-1,12,-6,13,-6,.
O=C(NNc1ccccn1)C(c1ccccc1)c1ccccc1,1,3,1,-3,-11,-5,.
Cc1nc2sc(-c3ccccc3)cc2c(=O)n1-n1cccc1,-293,-109,-17,-58,-2,-32,.
NC1=NC[C@H](Cc2ccccc2)N1CCc1cc(C(F)(F)F)cc(C(F)(F)F)c1,85*,3,-10,-7,-4,1,53*
CCCCCc1ccnc(CC(=O)c2ccc(OC)cc2)c1,17,11,-5,15,3,10,.
CSc1ccc2c(c1)C(N1CCN(C)CC1)Cc1ccccc1S2 (configuration not stated),82*!,31,-30,89*!,-5,1,84*
Cc1ccc(S(=O)(=O)CCSC(=N)N)cc1,55*,-1,20,-6,-10,-19,47*

# High-throughput results from PubChem BioAssay.
